The text below walks through data of PubChem BioAssay (EPA / NIEHS).

Several values for one entry are separate records, joined by “and”; a condition that tells them apart may be missing. Identical values can stand only once. Some structures have more than one record in an assay (separate samples or runs), and their calls can disagree. Activity calls are given as the source filed them. Rule for the calls: active = hit-call score of the fitted dose curve at least 0.9, where 1 is the maximum; inactive = score below 0.9.

Assay [1] is described as follows: ATG_ISRE_CIS: Attagene CIS-FACTORIAL HepG2 Assay for human Interferon Regulatory Factor 1 (IRF1) binding to an Interferon-Stimulated Response Element (ISRE) (AID 2282948). As to conditions: HepG2 ISRE cis-reporter (Attagene), mRNA transcription readout; actives raise or lower the signal. The method, boiled down:
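HepG2 cells transiently transfected with multiplexed cis-promoter reporter units; after 24 h compound exposure, reporter mRNA quantified by RT-PCR, FAM labelling, HpaI digestion and capillary electrophoresis. Bidirectional fit versus DMSO baseline.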

Assay [2] can be described thus: ATG_M_32_CIS: Attagene CIS-FACTORIAL HepG2 Assay for M32 Transcription Factor (Internal Marker) (AID 2282949).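 Note: background control marker of the multiplexed CIS panel rather than a real target.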 The following applies: HepG2 Attagene cis-factorial M32 reporter, mRNA; actives raise or lower the signal. The method in brief:
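Fluorescent capillary electrophoresis peaks of HpaI-digested, FAM-labelled RT-PCR reporter products give the signal. Source: transiently transfected human liver HepG2 cells, 24 h after chemical dosing; bidirectional fitting against DMSO.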

Assay [3] concerns the target Hypoxia-inducible factor 1-alpha (Homo sapiens) (UniProt Q16665). Description: ATG_HIF1a_CIS: Attagene CIS-FACTORIAL HepG2 Assay for human Hypoxia Inducible Factor 1 (HIF1A) (AID 2282951). The following applies: HepG2 Attagene cis-factorial HIF1a reporter transcription; actives raise or lower the signal. The method in brief:
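HepG2 cells transiently transfected with multiplexed cis-promoter reporter units; reporter mRNA read 24 h after dosing by RT-PCR, 6-FAM primer-extension labelling, HpaI digestion and capillary electrophoresis. Bidirectional fit versus DMSO baseline.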

Assay [4] has as its target Hepatocyte nuclear factor 6 (Homo sapiens) (UniProt Q9UBC0). The assay is described as follows: ATG_HNF6_CIS: Attagene CIS-FACTORIAL HepG2 Assay for human Hepatocyte Nuclear Factor 6 (HNF6) (AID 2282952). The following applies: HepG2 Attagene cis-factorial HNF6 reporter transcription; actives raise or lower the signal. The method, boiled down:
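Multiplexed mRNA reporter assay in transfected HepG2; 24 h dosing; RT-PCR plus capillary electrophoresis fluorescence; DMSO-referenced bidirectional curve fitting.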

The target of assay [5] is Heat shock factor protein 1 (Homo sapiens) (UniProt Q00613). Description: ATG_HSE_CIS: Attagene CIS-FACTORIAL HepG2 Assay for human Heat Shock Transcription Factor 1 (HSE) (AID 2282953). The following applies: HepG2 HSE cis-reporter, Attagene RNA transcription; actives raise or lower the signal. The method in brief: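 HepG2 cells transiently transfected with multiple reporter transcription units under cis-regulatory promoter control, measuring endogenous transcription factor activity. After 24 h chemical exposure, reporter mRNA quantified by RT-PCR, fluorescent labelling, HpaI digestion and capillary electrophoresis; bidirectional fit versus DMSO.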
Heat shock factor protein 1 (Homo sapiens), sequence (Q00613 whole entry, looked up): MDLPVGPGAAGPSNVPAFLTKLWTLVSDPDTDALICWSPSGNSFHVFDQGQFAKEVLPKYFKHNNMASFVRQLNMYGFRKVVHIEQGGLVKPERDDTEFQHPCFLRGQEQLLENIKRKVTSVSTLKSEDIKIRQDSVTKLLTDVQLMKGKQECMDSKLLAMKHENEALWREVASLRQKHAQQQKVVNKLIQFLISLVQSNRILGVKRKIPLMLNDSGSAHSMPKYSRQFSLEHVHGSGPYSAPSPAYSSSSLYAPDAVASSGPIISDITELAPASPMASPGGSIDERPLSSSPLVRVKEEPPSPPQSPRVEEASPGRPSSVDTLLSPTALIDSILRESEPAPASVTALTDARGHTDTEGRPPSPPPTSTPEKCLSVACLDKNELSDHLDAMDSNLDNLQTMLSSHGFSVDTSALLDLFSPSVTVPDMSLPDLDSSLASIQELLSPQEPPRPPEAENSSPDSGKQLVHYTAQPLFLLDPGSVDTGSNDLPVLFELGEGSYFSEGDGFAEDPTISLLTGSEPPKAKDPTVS

Assay [6] can be described thus: ATG_MRE_CIS: Attagene CIS-FACTORIAL HepG2 Assay for human Metal Responsive Element (MRE) (AID 2282954). The following applies: HepG2 MRE cis-reporter transcription, Attagene multiplex; actives raise or lower the signal. The method, boiled down: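 HepG2 cells transiently transfected with cis-element-driven reporter units; mRNA measured 24 h after dosing. Reporter transcripts quantified by RT-PCR, FAM labelling, HpaI digestion and capillary electrophoresis; bidirectional fit versus DMSO.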

The nature of assay [7]: ATG_PBREM_CIS: Attagene CIS-FACTORIAL HepG2 Assay for human Phenobarbital-responsive Enhancer Module (PBREM) (AID 2282955). As to conditions: HepG2 PBREM cis-reporter, Attagene multiplexed transcription; actives raise or lower the signal. The method in brief:
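HepG2 cells transiently transfected with multiple cis-regulated reporter transcription units; endogenous factor activity at the PBREM element measured as reporter mRNA 24 h after dosing, via RT-PCR and capillary electrophoresis of fluorescent fragments; bidirectional fitting versus DMSO.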

Assay [8] deals with Paired box protein Pax-6 (Homo sapiens) (UniProt P26367). Description: ATG_Pax6_CIS: Attagene CIS-FACTORIAL HepG2 Assay for human Paired Box 6 (PAX6) (AID 2282956). As to conditions: HepG2 CIS-FACTORIAL PAX6 reporter transcription, RNA readout; actives raise or lower the signal. The method in brief:
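HepG2 cells transiently transfected with multiplexed cis-promoter reporter units (endogenous TF activity) were dosed for 24 h. Reporter mRNA was quantified by RT-PCR, 6-FAM labeling, HpaI digestion and capillary electrophoresis; bidirectional fitting versus DMSO baseline.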

Assay [9] is described as follows: ATG_PXRE_CIS: Attagene CIS-FACTORIAL HepG2 Assay for human Pregnane X Receptor Element (PXRE) (AID 2282957). As to conditions: HepG2 Attagene CIS-FACTORIAL PXRE reporter, mRNA; actives raise or lower the signal. The method in brief: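 Cells: HepG2, transiently transfected reporter units under cis promoter control. Exposure: 24 h. Detection: reporter mRNA via RT-PCR/CE fluorescence; bidirectional fitting, DMSO-referenced.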

Assay [10] is described as follows: ATG_M_06_CIS: Attagene CIS-FACTORIAL HepG2 Assay for M06 Transcription Factor (Internal Marker) (AID 2282950). As to conditions: HepG2 Attagene CIS-FACTORIAL M06 internal marker reporter; actives raise or lower the signal. The method in brief:
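HepG2 cells transiently transfected with cis-regulated multiple reporter transcription units were exposed to chemical for 24 h; reporter mRNA was quantified by RT-PCR, 6-FAM primer labelling, HpaI digestion and capillary electrophoresis, fitted bidirectionally against DMSO.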

Hypoxia-inducible factor 1-alpha (Homo sapiens), sequence (Q16665 whole entry, looked up): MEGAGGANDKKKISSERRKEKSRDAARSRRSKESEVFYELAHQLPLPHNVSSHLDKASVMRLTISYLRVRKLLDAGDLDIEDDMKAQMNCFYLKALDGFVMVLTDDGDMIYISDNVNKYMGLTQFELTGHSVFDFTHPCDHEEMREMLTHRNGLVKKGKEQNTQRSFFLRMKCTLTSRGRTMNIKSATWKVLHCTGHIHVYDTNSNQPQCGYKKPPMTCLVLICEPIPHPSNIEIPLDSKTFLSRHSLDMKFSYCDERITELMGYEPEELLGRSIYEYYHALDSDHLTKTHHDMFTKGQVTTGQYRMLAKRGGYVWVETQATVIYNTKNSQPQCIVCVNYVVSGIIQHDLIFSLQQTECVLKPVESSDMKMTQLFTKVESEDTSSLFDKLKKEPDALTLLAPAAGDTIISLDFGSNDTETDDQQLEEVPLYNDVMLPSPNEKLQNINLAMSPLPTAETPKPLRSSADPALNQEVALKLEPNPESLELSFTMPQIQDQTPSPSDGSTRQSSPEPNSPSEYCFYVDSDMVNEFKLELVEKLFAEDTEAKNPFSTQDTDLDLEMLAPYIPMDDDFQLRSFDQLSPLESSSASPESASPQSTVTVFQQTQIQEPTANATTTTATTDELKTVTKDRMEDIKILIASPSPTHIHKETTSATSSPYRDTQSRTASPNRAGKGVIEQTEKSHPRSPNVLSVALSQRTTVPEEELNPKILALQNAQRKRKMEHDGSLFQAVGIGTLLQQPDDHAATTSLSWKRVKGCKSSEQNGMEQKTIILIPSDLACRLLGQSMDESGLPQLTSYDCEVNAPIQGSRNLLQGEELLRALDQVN
Hepatocyte nuclear factor 6 (Homo sapiens), sequence (Q9UBC0 whole entry, looked up): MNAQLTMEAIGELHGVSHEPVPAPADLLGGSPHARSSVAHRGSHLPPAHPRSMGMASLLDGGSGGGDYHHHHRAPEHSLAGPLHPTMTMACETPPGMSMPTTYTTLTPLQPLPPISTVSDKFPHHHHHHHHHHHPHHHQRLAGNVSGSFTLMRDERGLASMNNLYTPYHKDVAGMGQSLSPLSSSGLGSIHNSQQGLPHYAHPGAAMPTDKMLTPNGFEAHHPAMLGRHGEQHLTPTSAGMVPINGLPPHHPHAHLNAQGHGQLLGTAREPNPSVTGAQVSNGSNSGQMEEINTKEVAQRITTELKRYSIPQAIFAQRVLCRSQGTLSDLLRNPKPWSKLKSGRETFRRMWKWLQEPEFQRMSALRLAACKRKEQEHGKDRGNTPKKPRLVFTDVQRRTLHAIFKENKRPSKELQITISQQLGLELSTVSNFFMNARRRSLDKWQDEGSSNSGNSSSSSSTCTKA
Paired box protein Pax-6 (Homo sapiens), sequence (P26367 whole entry, looked up): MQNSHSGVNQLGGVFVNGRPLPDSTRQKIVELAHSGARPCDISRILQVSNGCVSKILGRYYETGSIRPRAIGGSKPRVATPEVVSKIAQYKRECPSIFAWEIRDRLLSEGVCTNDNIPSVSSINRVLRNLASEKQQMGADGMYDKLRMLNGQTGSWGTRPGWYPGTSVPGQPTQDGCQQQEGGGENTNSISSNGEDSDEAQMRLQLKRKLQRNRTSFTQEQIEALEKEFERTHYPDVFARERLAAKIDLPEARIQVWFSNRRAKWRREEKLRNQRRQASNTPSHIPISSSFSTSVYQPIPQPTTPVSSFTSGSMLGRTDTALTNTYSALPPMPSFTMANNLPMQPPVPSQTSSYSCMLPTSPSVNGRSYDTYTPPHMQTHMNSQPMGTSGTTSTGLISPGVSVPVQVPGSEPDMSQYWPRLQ

For orientation: AC50 means the concentration giving half of the maximal activity seen. With `CCOC(=O)Nc1cccc(OC(=O)Nc2ccccc2)c1`, the call in assay [1], in assay [2], in [3], in [4], in [5] and in assay [6] was inactive. Further, the outcome in [7] and in [8] was inactive. Besides, the AC50 in assay [9] was 100 µM (active).
In the case of `O=C(NCO)NCO`, the result in assay [1], in assay [2], in assay [3], in assay [4], in assay [5] and in assay [6] was inactive. Further, the result in assay [7] and in assay [8] was inactive. Moreover, the half-maximal activity concentration (AC50) in [9] is 27.2 µM (active).
Regarding `CCCCP(CCCC)CCCC`, the molecule was called inactive in [1], in assay [2], in assay [3], in assay [4], in assay [5] and in [6]. In addition, in assay [8], the outcome was inactive. The AC50 in [9] was 23.6 µM (active).
With `Nc1ccc(-c2ccc(N)c(Cl)c2)cc1Cl`, the outcome in [1], in [2], in assay [3], in assay [4] and in assay [8] was inactive. In addition, the AC50 was 46.5 µM (active) in assay [6] and 27.4 µM (active) in assay [9].
Consider `CCc1ccccc1C`, for which the molecule was classed as inactive in [1], in [2], in assay [3], in assay [4], in assay [5] and in assay [6]. Moreover, the molecule was called inactive in assay [8] and in [9].
As for `C[C@@H](Oc1ccc(Cl)cc1Cl)C(=O)O`, the outcome in assay [1], in assay [2], in assay [3], in assay [4], in [5] and in assay [6] was inactive. Further, the molecule was classed as inactive in assay [8] and in assay [9].
As to `COc1ccc(C=O)cc1`, the molecule was classed as inactive in assay [1], in assay [2], in assay [3], in assay [4], in assay [5] and in [6]. Further, the outcome in [7], in assay [8] and in assay [9] was inactive.
With `C[C@@H]1C[C@@H]([C@H](O)CC2CC(=O)NC(=O)C2)C(=O)[C@@H](C)C1`, the molecule was classed as inactive in [2], in [10], in [4], in assay [5], in [6] and in assay [8]. Besides, the concentration at half-maximal activity (AC50) in [5] is 2.68 µM (active) and 1.53 µM (active).
Turning to `CCC(=O)c1ccccc1`, the call in assay [1], in [2], in assay [3], in [5], in [6] and in [7] was inactive. The molecule was classed as inactive in assay [8] and in assay [9].
With `CCCCCCCCSC(=O)Oc1cc(Cl)nnc1-c1ccccc1`, the half-maximal activity concentration (AC50) in assay [1] is 164 µM (active); in [8], 146 µM (active); in assay [9] it was 27.1 µM (active). Further, the result in [2], in [10], in assay [5] and in assay [6] was inactive.
On to `CCc1ccccc1N`, for which the call in assay [1], in [2], in assay [3], in assay [4], in assay [5] and in [6] was inactive. The outcome in assay [7] and in assay [8] was inactive. The AC50 in [9] was 68.3 µM (active).
On to `CN(C)P(=O)(N(C)C)N(C)C`, for which the outcome in assay [1], in [2], in assay [3], in assay [5], in assay [6] and in [8] was inactive. Also, in [9], the result was inactive.
On to `C[C@]12CCC(=O)C[C@@H]1CC[C@@H]1[C@@H]2CC[C@]2(C)[C@@H](O)CC[C@@H]12`, for which the result in assay [1], in assay [2], in assay [4], in [5], in [6] and in [8] was inactive. Moreover, the AC50 in assay [6] was 87 µM (active) and 42.6 µM (active); in [9] it was 23.4 µM (active) and 23.5 µM (active) and 9.49 µM (active).
In the case of `CCC(=O)C(CC(C)N(C)C)(c1ccccc1)c1ccccc1` (stereo unspecified), the outcome in assay [1], in [2], in assay [3], in [4], in [5] and in [6] was inactive. The outcome in assay [7] and in [8] was inactive. In addition, the half-maximal activity concentration (AC50) in assay [9] was 18.6 µM (active).
Take `Cc1ccc2ccccc2c1C`: the molecule was classed as inactive in assay [1], in [2], in [3], in assay [5], in [6] and in assay [7]. Moreover, the outcome in [8] was inactive. Also, in [9], the half-maximal activity concentration (AC50) was 10.1 µM (active).
On to `C[C@]12CC[C@H](O)CC1=CC[C@@H]1[C@@H]2CC[C@]2(C)C(=O)CC[C@@H]12`, for which the outcome in assay [1], in [2], in assay [4], in assay [5], in assay [6] and in assay [7] was inactive. Further, the molecule was called inactive in assay [8]. Further, the half-maximal activity concentration (AC50) in [9] is 27.3 µM (active).
With `CNC(=O)O/N=C/C(C)(C)S(C)=O` (stereo unspecified), the result in assay [1], in assay [2], in assay [3], in [6], in assay [7] and in assay [8] was inactive. Further, the outcome in assay [9] was inactive. In addition, in [5], the AC50 is 154 µM (active).
For `O=CC=O`, the result in assay [1], in assay [2], in assay [3], in assay [4], in assay [5] and in assay [6] was inactive. The outcome in assay [7] and in assay [8] was inactive. The AC50 in assay [9] is 4.55 µM (active).
